The source of these data is article PMC10726135, “HNF4α isoforms regulate the circadian balance between carbohydrate and lipid metabolism in the liver”.

In all, about 18,000 sequences were measured (“log2 normalized intensity”: median about 0.36, highest 2% from about 7.3 on). Only a selection was taken, and the highest values are over-represented in it overall.

The assay concerns the target T1, HNF4alpha8 (COS-7 nuclear extract) (Homo sapiens, UniProt P41235-5 1-452).
T1 sequence: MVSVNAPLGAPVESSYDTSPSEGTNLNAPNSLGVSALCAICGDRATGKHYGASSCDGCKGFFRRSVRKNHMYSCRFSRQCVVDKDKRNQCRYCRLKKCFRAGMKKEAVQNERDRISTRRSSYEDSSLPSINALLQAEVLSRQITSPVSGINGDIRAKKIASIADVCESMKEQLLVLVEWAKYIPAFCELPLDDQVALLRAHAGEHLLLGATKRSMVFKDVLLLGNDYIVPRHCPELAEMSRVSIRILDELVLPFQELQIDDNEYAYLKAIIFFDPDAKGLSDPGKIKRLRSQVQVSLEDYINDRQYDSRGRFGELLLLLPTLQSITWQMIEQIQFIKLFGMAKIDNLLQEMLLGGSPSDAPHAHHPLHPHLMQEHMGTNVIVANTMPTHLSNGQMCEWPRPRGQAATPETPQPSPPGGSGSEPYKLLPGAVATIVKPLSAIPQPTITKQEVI
The assay is described as follows: protein-binding microarray; COS-7 nuclear extract on double-stranded Agilent 4x180k PBM; binding buffer, salt, pH and temperature not given in the material; high values mean tight binding. As to conditions: chain copies: 2; label: 3' end of strand 1 on the slide; dsDNA, one strand shown. A digest of the protocol:
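COS-7 cells were transiently transfected by CaPO4 with an expression vector for a human HNF4α isoform, and nuclear extracts were prepared from them. The extracts were applied to a custom Agilent SurePrint G3 4x180k array of double-stranded ~60-nt oligonucleotides, with ~44,000 test sequences spotted in quadruplicate. An Agilent G2565CA scanner imaged bound HNF4α at 2-µm resolution. Binding signal is the background-corrected, normalized gProcessedSignal from Agilent software.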
For “GCCAGGCAGGACAGTTTTGTGTGTTTAATGGCCTAGGGAGATTAGAGTATCGGTCGA”, the binding signal came to 0.878 log2 normalized intensity. The figure for “ACCAACCTGTCCAAAGGTCATCTGTCACTCGCCTAGGGAGATTAGAGTATCGGTCGA” is 6.36 log2 normalized intensity. In the case of “CCTGAGGTGTGAGAGGGCAAAGGTCACAGCGCCTAGGGAGATTAGAGTATCGGTCGA”, the binding signal was 8.73 log2 normalized intensity. Under “AGTGTGGGGTGACTGACTTAACCCTTGCCTGCCTAGGGAGATTAGAGTATCGGTCGA” stands 2.27 log2 normalized intensity; under “TAAGATTCTGGTCAAAGGTCAATGAAGCTCGCCTAGGGAGATTAGAGTATCGGTCGA”, 6.64 log2 normalized intensity.

For “CCTGACCCCCAGTGGAATGTGCCCTTTGACGCCTAGGGAGATTAGAGTATCGGTCGA”, the binding signal turned out to be 5.75 log2 normalized intensity. Under “GTCTGACCAACCTGTCCAAAGGTCATCTGTGCCTAGGGAGATTAGAGTATCGGTCGA” stands 7.75 log2 normalized intensity; under “GCTAGGTGGCGGGCTGGCTCAGGACAGGTGGCCTAGGGAGATTAGAGTATCGGTCGA”, -0.886 log2 normalized intensity; under “ATTTGACCCTTGGCCAGGTGCAGTGGCTCAGCCTAGGGAGATTAGAGTATCGGTCGA”, 3.54 log2 normalized intensity. The figure for “CTATTCTCTAAACTCTGGGCTCTATTTGGAGCCTAGGGAGATTAGAGTATCGGTCGA” is 0.51 log2 normalized intensity. Under “TAATTCTTCTTTGAAAGTTTGGTGGACTTTGCCTAGGGAGATTAGAGTATCGGTCGA” stands 6.91 log2 normalized intensity. As to “ACTTCTGTCTCCAGAAATCAACCTTTGATCGCCTAGGGAGATTAGAGTATCGGTCGA”, the binding signal is 8.8 log2 normalized intensity.

With “CACAGCTGGACTTTGGCTGCAAAATTTGAAGCCTAGGGAGATTAGAGTATCGGTCGA”, the binding signal stood at 3.88 log2 normalized intensity. The figure for “AAGATCATTCCAGGAATGTTCAAGAAGTTCGCCTAGGGAGATTAGAGTATCGGTCGA” is 0.0918 log2 normalized intensity; for “CTCAACCTCCCCCTGGGGACAGGTGTTAATGCCTAGGGAGATTAGAGTATCGGTCGA” it is 2.27 log2 normalized intensity. Under “TGTATACTTATGTAGAAAGATATCTCTGTGGCCTAGGGAGATTAGAGTATCGGTCGA” stands 1.3 log2 normalized intensity; under “TTTGGGGGTTGGTATTACAAAGCAATCTACGCCTAGGGAGATTAGAGTATCGGTCGA”, 0.18 log2 normalized intensity. Under “AGTCTTGAGTCCCAAAGTCCAAAGGCAGTCGCCTAGGGAGATTAGAGTATCGGTCGA” stands 3.61 log2 normalized intensity; under “CACCTCTGCTTATCTCAACTGATTTACCTCGCCTAGGGAGATTAGAGTATCGGTCGA”, 0.918 log2 normalized intensity.

Take “CCTTTGGTGCCTCTTTTTTCTTGTTGACTTGCCTAGGGAGATTAGAGTATCGGTCGA”: the binding signal was 1.91 log2 normalized intensity. The figure for “AACACTATCTTCTTTCAGTGTTGACCTTTGGCCTAGGGAGATTAGAGTATCGGTCGA” is 7.46 log2 normalized intensity; for “AAAACCATTGCAAATTGGATGTTGAACCTCGCCTAGGGAGATTAGAGTATCGGTCGA” it is 4.51 log2 normalized intensity. The figure for “CCCTGACCAAGGGTCATGCTGGTCTCCTTGGCCTAGGGAGATTAGAGTATCGGTCGA” is 2.46 log2 normalized intensity; for “CTGGACTATGCCTTGAACTTTAAGGCACCTGCCTAGGGAGATTAGAGTATCGGTCGA” it is 1.67 log2 normalized intensity; for “AGTGCGATGATCATGGCTCACTGCACCTTGGCCTAGGGAGATTAGAGTATCGGTCGA” it is 0.737 log2 normalized intensity. Under “AGGGATTTCAGTGCCCTCATAAGAGACTTTGCCTAGGGAGATTAGAGTATCGGTCGA” stands 2.22 log2 normalized intensity; under “ATGCTGGTCTCCTTGCCCCACCCCCCACCCGCCTAGGGAGATTAGAGTATCGGTCGA”, 7.48 log2 normalized intensity.

For the sequence “AGCTGGACTTTGAACTTCATGTGTGGTGCAGCCTAGGGAGATTAGAGTATCGGTCGA”, the binding signal was 6.95 log2 normalized intensity.

Take “GCATGGCTCAGTCCAAGTCCAAAGGTCTGAGCCTAGGGAGATTAGAGTATCGGTCGA”: the binding signal amounted to 6.28 log2 normalized intensity. Under “CTTTGAGATTTGCATTCATGATCTTAGATAGCCTAGGGAGATTAGAGTATCGGTCGA” stands 0.242 log2 normalized intensity; under “ATTTTGGACTTTGTGCAAATGGAAAATTGTGCCTAGGGAGATTAGAGTATCGGTCGA”, 3.52 log2 normalized intensity; under “CAATGTGACTGGAGCAGAGCGATCAAAGGTGCCTAGGGAGATTAGAGTATCGGTCGA”, 1.37 log2 normalized intensity. On to “CTGAGACAACACTCAGGATACCTAAGCCCCGCCTAGGGAGATTAGAGTATCGGTCGA”, for which the binding signal worked out at 1.33 log2 normalized intensity. The figure for “AGAGCAGGAATTCTGATCTTTGACCTCTCCGCCTAGGGAGATTAGAGTATCGGTCGA” is 8.08 log2 normalized intensity; for “ACTTTGCCTTTTGGCTAAAGTCCAAATTCCGCCTAGGGAGATTAGAGTATCGGTCGA” it is 6.01 log2 normalized intensity. Take “AGATGACCTTTGCCCTTGACTTTTTGTGGGGCCTAGGGAGATTAGAGTATCGGTCGA”: the binding signal is 7.72 log2 normalized intensity.

“CTCTTAGTATTACCATGTCCTGTGATTAAGGCCTAGGGAGATTAGAGTATCGGTCGA”: the binding signal stood at 1.16 log2 normalized intensity. Turning to “CTCAAAGTCTAACCCAACTAAGAACACAGTGCCTAGGGAGATTAGAGTATCGGTCGA”, the binding signal was found to be 1.24 log2 normalized intensity. In the case of “CGGGTATGTGGGGCGTGTGTTAGACTTTGGGCCTAGGGAGATTAGAGTATCGGTCGA”, the binding signal amounted to 4.91 log2 normalized intensity.

In the case of “GGGGGTTTGCAACCTTTGATAACCTACAACGCCTAGGGAGATTAGAGTATCGGTCGA”, the binding signal was determined as 1.37 log2 normalized intensity. With “TCCAAAATACGACCTTTGGACAGGGTGACGGCCTAGGGAGATTAGAGTATCGGTCGA”, the binding signal amounted to 7.56 log2 normalized intensity. On to “TTACTCATGTGGTCCTAAGACTAACCTTTGGCCTAGGGAGATTAGAGTATCGGTCGA”, for which the binding signal was 4.06 log2 normalized intensity.

With “TTGTGAGTCCAAAGGTCAGCCGGGGAAGGTGCCTAGGGAGATTAGAGTATCGGTCGA”, the binding signal came to 7.55 log2 normalized intensity. The figure for “CTCTCCCTCCTCTCTGAGCAGTCAAACTGGGCCTAGGGAGATTAGAGTATCGGTCGA” is 1.89 log2 normalized intensity.
